Reference: the supplement of paper PMC4466140

Legend:
Experiment in all cases: SPOT peptide array binding signal intensity (averaged, normalized) (arbitrary units (background-subtracted, floor 0; scale differs between SH3 domains)); higher = stronger binding of the SH3 domain to the peptide
AgAbp1 = biological target: AgAbp1
Summary of the method: (§1)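 Cellulose membranes carried synthetic 15-mer peptides with cysteines swapped for serines. These were incubated overnight at 4°C with 10 μg/ml of GST-fused SH3 domains from four yeast species in TBS-based blocking buffer. Binding signal, detected with anti-GST antibody and quantified in Genespotter, is the normalized, background-subtracted spot intensity averaged over replicates, in arbitrary units specific to each domain.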

AgBbc1 = biological target: AgBbc1
Summary of the method: as §1

AgBem1-D1 = biological target: AgBem1-D1
Summary of the method: as §1

AgBzz1-D1 = biological target: AgBzz1-D1
Summary of the method: as §1

AgBzz1-D2 = biological target: AgBzz1-D2
Summary of the method: as §1

AgCyk3 = biological target: AgCyk3
Summary of the method: as §1

AgFus1 = biological target: AgFus1
Summary of the method: as §1

AgHof1 = biological target: AgHof1
Summary of the method: as §1

AgHse1 = biological target: AgHse1
Summary of the method: as §1

AgLsb1 = biological target: AgLsb1
Summary of the method: as §1

AgLsb4 = biological target: AgLsb4
Summary of the method: as §1

AgMyo5 = biological target: AgMyo5
Summary of the method: as §1

AgNbp2 = biological target: AgNbp2
Summary of the method: as §1

AgRvs167 = biological target: AgRvs167
Summary of the method: as §1

AgSho1 = biological target: AgSho1
Summary of the method: as §1

AgSla1-D1-D2 = biological target: AgSla1-D1-D2
Summary of the method: as §1

AgSla1-D3 = biological target: AgSla1-D3
Summary of the method: as §1

CaAbp1-D1 = biological target: CaAbp1-D1
Summary of the method: as §1

CaAbp1-D2 = biological target: CaAbp1-D2
Summary of the method: as §1

CaBbc1 = biological target: CaBbc1
Summary of the method: as §1

CaBem1-D1 = biological target: CaBem1-D1
Summary of the method: as §1

CaBzz1-D1 = biological target: CaBzz1-D1
Summary of the method: as §1

CaBzz1-D2 = biological target: CaBzz1-D2
Summary of the method: as §1

CaCyk3 = biological target: CaCyk3
Summary of the method: as §1

CaFus1 = biological target: CaFus1
Summary of the method: as §1

CaHof1 = biological target: CaHof1
Summary of the method: as §1

CaHse1 = biological target: CaHse1
Summary of the method: as §1

CaLsb1 = biological target: CaLsb1
Summary of the method: as §1

CaLsb4 = biological target: CaLsb4
Summary of the method: as §1

CaMyo5 = biological target: CaMyo5
Summary of the method: as §1

CaNbp2 = biological target: CaNbp2
Summary of the method: as §1

CaRvs167 = biological target: CaRvs167
Summary of the method: as §1

CaRvs167-3 = biological target: CaRvs167-3
Summary of the method: as §1

CaSho1 = biological target: CaSho1
Summary of the method: as §1

CaSla1-D1-D2 = biological target: CaSla1-D1-D2
Summary of the method: as §1

CaSla1-D3 = biological target: CaSla1-D3
Summary of the method: as §1

ScAbp1 = biological target: ScAbp1
Summary of the method: as §1

ScBbc1 = biological target: ScBbc1
Summary of the method: as §1

ScBem1-D1 = biological target: ScBem1-D1
Summary of the method: as §1

ScBzz1-D1 = biological target: ScBzz1-D1
Summary of the method: as §1

ScBzz1-D2 = biological target: ScBzz1-D2
Summary of the method: as §1

ScCyk3 = biological target: ScCyk3
Summary of the method: as §1

ScFus1 = biological target: ScFus1
Summary of the method: as §1

ScHof1 = biological target: ScHof1
Summary of the method: as §1

ScHse1 = biological target: ScHse1
Summary of the method: as §1

ScLsb1 = biological target: ScLsb1
Summary of the method: as §1

ScLsb2 = biological target: ScLsb2
Summary of the method: as §1

ScLsb3 = biological target: ScLsb3
Summary of the method: as §1

ScLsb4 = biological target: ScLsb4
Summary of the method: as §1

ScMyo3 = biological target: ScMyo3
Summary of the method: as §1

ScMyo5 = biological target: ScMyo5
Summary of the method: as §1

ScNbp2 = biological target: ScNbp2
Summary of the method: as §1

ScPex13 = biological target: ScPex13
Summary of the method: as §1

ScRvs167 = biological target: ScRvs167
Summary of the method: as §1

ScSho1 = biological target: ScSho1
Summary of the method: as §1

ScSla1-D1-D2 = biological target: ScSla1-D1-D2
Summary of the method: as §1

ScSla1-D3 = biological target: ScSla1-D3
Summary of the method: as §1

SpAbp1-D1 = biological target: SpAbp1-D1
Summary of the method: as §1

SpBbc1 = biological target: SpBbc1
Summary of the method: as §1

SpBzz1-D1 = biological target: SpBzz1-D1
Summary of the method: as §1

SpBzz1-D2 = biological target: SpBzz1-D2
Summary of the method: as §1

SpCyk3 = biological target: SpCyk3
Summary of the method: as §1

SpHof1 = biological target: SpHof1
Summary of the method: as §1

SpHof1-2 = biological target: SpHof1-2
Summary of the method: as §1

SpHof1-3 = biological target: SpHof1-3
Summary of the method: as §1

SpHse1 = biological target: SpHse1
Summary of the method: as §1

SpLsb1 = biological target: SpLsb1
Summary of the method: as §1

SpLsb4 = biological target: SpLsb4
Summary of the method: as §1

SpMyo1 = biological target: SpMyo1
Summary of the method: as §1

SpNbp2 = biological target: SpNbp2
Summary of the method: as §1

SpPex13 = biological target: SpPex13
Summary of the method: as §1

SpRvs167 = biological target: SpRvs167
Summary of the method: as §1

SpSla1-D1-D2 = biological target: SpSla1-D1-D2
Summary of the method: as §1

SpSla1-D3 = biological target: SpSla1-D3
Summary of the method: as §1

PSTMDFPKLPSFQNS
SPOT peptide array binding signal intensity (AgAbp1): 3 | SPOT peptide array binding signal intensity (AgBbc1): 10.5 | SPOT peptide array binding signal intensity (AgBem1-D1): 88.5 | SPOT peptide array binding signal intensity (AgBzz1-D1): 13 | SPOT peptide array binding signal intensity (AgBzz1-D2): ≤ 0 | SPOT peptide array binding signal intensity (AgCyk3): ≤ 0 | SPOT peptide array binding signal intensity (AgFus1): 347 | SPOT peptide array binding signal intensity (AgHof1): 63.2 | SPOT peptide array binding signal intensity (AgHse1): 198 | SPOT peptide array binding signal intensity (AgLsb1): 0.5 | SPOT peptide array binding signal intensity (AgLsb4): 6 | SPOT peptide array binding signal intensity (AgMyo5): 13.5 | SPOT peptide array binding signal intensity (AgNbp2): 179 | SPOT peptide array binding signal intensity (AgRvs167): 3.5 | SPOT peptide array binding signal intensity (AgSho1): 376 | SPOT peptide array binding signal intensity (AgSla1-D1-D2): ≤ 0 | SPOT peptide array binding signal intensity (AgSla1-D3): 0.5 | SPOT peptide array binding signal intensity (CaAbp1-D1): 0.5 | SPOT peptide array binding signal intensity (CaAbp1-D2): 43.5 | SPOT peptide array binding signal intensity (CaBbc1): 34.5 | SPOT peptide array binding signal intensity (CaBem1-D1): 54 | SPOT peptide array binding signal intensity (CaBzz1-D1): 85 | SPOT peptide array binding signal intensity (CaBzz1-D2): 57.5 | SPOT peptide array binding signal intensity (CaCyk3): 8 | SPOT peptide array binding signal intensity (CaFus1): 1020 | SPOT peptide array binding signal intensity (CaHof1): 1 | SPOT peptide array binding signal intensity (CaHse1): 156 | SPOT peptide array binding signal intensity (CaLsb1): 0.5 | SPOT peptide array binding signal intensity (CaLsb4): 390 | SPOT peptide array binding signal intensity (CaMyo5): 95.5

VPPVPLPFGIPPFPM
SPOT peptide array binding signal intensity (AgAbp1): 3 | SPOT peptide array binding signal intensity (AgBbc1): ≤ 0 | SPOT peptide array binding signal intensity (AgBem1-D1): 288 | SPOT peptide array binding signal intensity (AgBzz1-D1): 6 | SPOT peptide array binding signal intensity (AgBzz1-D2): 10 | SPOT peptide array binding signal intensity (AgCyk3): ≤ 0 | SPOT peptide array binding signal intensity (AgFus1): ≤ 0 | SPOT peptide array binding signal intensity (AgHof1): 338 | SPOT peptide array binding signal intensity (AgHse1): 51 | SPOT peptide array binding signal intensity (AgLsb1): 2 | SPOT peptide array binding signal intensity (AgLsb4): ≤ 0 | SPOT peptide array binding signal intensity (AgMyo5): 720 | SPOT peptide array binding signal intensity (AgNbp2): 5 | SPOT peptide array binding signal intensity (AgRvs167): ≤ 0 | SPOT peptide array binding signal intensity (AgSho1): 4 | SPOT peptide array binding signal intensity (AgSla1-D1-D2): 4 | SPOT peptide array binding signal intensity (AgSla1-D3): 5.75 | SPOT peptide array binding signal intensity (CaAbp1-D1): 8 | SPOT peptide array binding signal intensity (CaAbp1-D2): 11 | SPOT peptide array binding signal intensity (CaBbc1): 2.5 | SPOT peptide array binding signal intensity (CaBem1-D1): 20 | SPOT peptide array binding signal intensity (CaBzz1-D1): 32 | SPOT peptide array binding signal intensity (CaBzz1-D2): ≤ 0 | SPOT peptide array binding signal intensity (CaCyk3): 3 | SPOT peptide array binding signal intensity (CaFus1): 102 | SPOT peptide array binding signal intensity (CaHof1): ≤ 0 | SPOT peptide array binding signal intensity (CaHse1): 2.5 | SPOT peptide array binding signal intensity (CaLsb1): 0.25 | SPOT peptide array binding signal intensity (CaLsb4): 27.5 | SPOT peptide array binding signal intensity (CaMyo5): 296 | SPOT peptide array binding signal intensity (CaNbp2): 88.5 | SPOT peptide array binding signal intensity (CaRvs167): 1.33 | SPOT peptide array binding signal intensity (CaRvs167-3): 2.5 | SPOT peptide array binding signal intensity (CaSho1): 25 | SPOT peptide array binding signal intensity (CaSla1-D1-D2): 34 | SPOT peptide array binding signal intensity (CaSla1-D3): 25.8 | SPOT peptide array binding signal intensity (ScAbp1): ≤ 0 | SPOT peptide array binding signal intensity (ScBbc1): ≤ 0 | SPOT peptide array binding signal intensity (ScBem1-D1): 1 | SPOT peptide array binding signal intensity (ScBzz1-D1): ≤ 0 | SPOT peptide array binding signal intensity (ScBzz1-D2): 2.5 | SPOT peptide array binding signal intensity (ScCyk3): 2.5 | SPOT peptide array binding signal intensity (ScFus1): ≤ 0 | SPOT peptide array binding signal intensity (ScHof1): 144 | SPOT peptide array binding signal intensity (ScHse1): 47 | SPOT peptide array binding signal intensity (ScLsb1): 0.75 | SPOT peptide array binding signal intensity (ScLsb2): ≤ 0 | SPOT peptide array binding signal intensity (ScLsb3): 6.5 | SPOT peptide array binding signal intensity (ScLsb4): ≤ 0 | SPOT peptide array binding signal intensity (ScMyo3): 867 | SPOT peptide array binding signal intensity (ScMyo5): 308 | SPOT peptide array binding signal intensity (ScNbp2): 23 | SPOT peptide array binding signal intensity (ScPex13): 772 | SPOT peptide array binding signal intensity (ScRvs167): 0.333 | SPOT peptide array binding signal intensity (ScSho1): 41 | SPOT peptide array binding signal intensity (ScSla1-D1-D2): ≤ 0 | SPOT peptide array binding signal intensity (ScSla1-D3): 7.5 | SPOT peptide array binding signal intensity (SpAbp1-D1): 2 | SPOT peptide array binding signal intensity (SpBbc1): 1.5 | SPOT peptide array binding signal intensity (SpBzz1-D1): 236 | SPOT peptide array binding signal intensity (SpBzz1-D2): 1.5 | SPOT peptide array binding signal intensity (SpCyk3): 1 | SPOT peptide array binding signal intensity (SpHof1): 4 | SPOT peptide array binding signal intensity (SpHof1-2): 9.5 | SPOT peptide array binding signal intensity (SpHof1-3): 7 | SPOT peptide array binding signal intensity (SpHse1): 70.8 | SPOT peptide array binding signal intensity (SpLsb1): ≤ 0 | SPOT peptide array binding signal intensity (SpLsb4): 51.5 | SPOT peptide array binding signal intensity (SpMyo1): 775 | SPOT peptide array binding signal intensity (SpNbp2): 7 | SPOT peptide array binding signal intensity (SpPex13): 9.5 | SPOT peptide array binding signal intensity (SpRvs167): 24.5 | SPOT peptide array binding signal intensity (SpSla1-D1-D2): 3 | SPOT peptide array binding signal intensity (SpSla1-D3): 6
